High-throughput results deposited in PubChem by several laboratories.
Rows were chosen to be rich in hits. Some 32% of all compounds tested hit in one or more screens of this group.
CYP2C9 act: human CYP2C9 activators, primary screen, biochemical, luminescence; Cytochrome P450 2C9 (Homo sapiens), P11712; recombinant CYP2C9, luciferin-H conversion; stronger effect = higher value; factor 1 = untreated enzyme, 0 = blocked; activation factor at 5 µM; 96,000 compounds, 1.4% hits;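 active = activation factor of 2 or more for CYP2C9 at a 5 µM dose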
CYP2C19 inh: blockers of cytochrome P450 2C19 activity – biochemical, luminescence, ADME assay, primary screen; CYP2C19 Supersomes, luciferin-H EGE luminescence, 30 min; inhibition, % at 5 µM; 96,000 compounds, 21% hits; AID 778, 2007;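 active = CYP2C19 inhibition above a set limit at 5 µM in the primary screen, cut at about 50% in these data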
Target sequence (P33261 whole entry, looked up): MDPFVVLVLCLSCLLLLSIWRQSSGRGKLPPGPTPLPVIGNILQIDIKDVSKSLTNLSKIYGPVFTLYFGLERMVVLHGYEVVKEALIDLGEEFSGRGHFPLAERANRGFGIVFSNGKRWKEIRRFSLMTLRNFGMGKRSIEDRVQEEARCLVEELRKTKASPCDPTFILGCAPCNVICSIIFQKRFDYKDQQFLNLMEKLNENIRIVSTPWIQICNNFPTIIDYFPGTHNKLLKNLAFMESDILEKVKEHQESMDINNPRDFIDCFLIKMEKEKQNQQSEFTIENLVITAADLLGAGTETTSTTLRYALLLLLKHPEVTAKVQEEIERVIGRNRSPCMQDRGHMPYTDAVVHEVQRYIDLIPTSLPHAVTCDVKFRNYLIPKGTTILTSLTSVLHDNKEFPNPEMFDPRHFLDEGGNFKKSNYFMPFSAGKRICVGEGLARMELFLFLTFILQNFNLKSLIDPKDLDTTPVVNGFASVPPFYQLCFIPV
PostGolgi yeast: phenotypic screen on post-Golgi transport, primary screen | post-Golgi transport phenotypic cell assay | inhibition, % at 10 µM | 98,000 compounds, 0.9% hits | AID 739, 2007;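 also: yeast cells grown in 1536-well plates; yeast grown about 18 h at 30C before absorbance read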
PostGolgi ctrl: growth inhibition of yeast control strain, primary screen, counter-screen for post-Golgi transport modulator project | efflux-deficient yeast background strain, growth absorbance A615, 16 h | inhibition, % at 10 µM | 98,000 compounds, 5% hits | AID 738, 2007
CYP2C19 activ: human CYP2C19 activators, primary screen, biochemical, luminescence; recombinant CYP2C19, luciferin-H EGE luminescence; stronger effect = higher value; 0 = fully inhibited enzyme, 1 = untreated enzyme; activation factor at 5 µM; 96,000 tested, under 10 active;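 active = activation factor of at least 2 at 5 µM in the primary screen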
CYP2C9 inh: blockers of cytochrome P450 2C9 activity – biochemical, luminescence, ADME assay, primary screen | P11712 | CYP2C9 Supersomes, luciferin-H conversion | inhibition, % at 5 µM | 96,000 compounds, 20% hits | AID 777, 2007;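 active = blocking of liver enzyme CYP2C9 beyond about 50% at 5 µM, limit read from the data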
Of the large screens only hits and unclear results are named; the others gave an inactive call. Rule as the data show it, unless noted: active = inhibition above about 30%; inactive = the rest.

Clc1cccc(NCc2nnc(SCc3ccccc3Cl)o2)c1	PostGolgi ctrl 40
Cc1cccc(NC(=O)CSc2nnc(C)n2Cc2ccccc2)c1	CYP2C19 inh 59
COCCCNC(=O)c1c(-c2ccccc2)noc1C	none
COc1ccc(S(=O)(=O)N(C)CC(=O)NC2CCCCC2)cc1OC	none
CCn1c(SCC(=O)N2CCN(c3ccc(F)cc3)CC2)nc2ccccc2c1=O	CYP2C19 inh 63, PostGolgi ctrl 37, CYP2C9 inh 59
COc1ccc(S(=O)(=O)N2CCC(C(=O)Nc3cccc(C(C)=O)c3)CC2)cc1C	CYP2C19 inh 97.3
CCc1ccc(NC(=O)CCn2cccc2)cc1	CYP2C19 inh 71.1
O=C(COC(=O)c1ccccn1)Nc1nccs1	none
CCC(CC)c1nnc(NC(=O)CN2C(=O)C3C4C=CC(C4)C3C2=O)s1 (stereo unspecified)	none
CN(C)CCCNC(=O)c1cc(S(=O)(=O)N2CCOCC2)ccc1F	none
Cc1ccccc1NC(=O)Cn1nc(C(F)(F)F)cc1C1CC1	CYP2C19 inh 72
CC1(C)CC(=O)C=C(Nc2cccc(O)c2)C1	none
CC(C)CNC(=S)NC(=O)c1ccc([N+](=O)[O-])cc1	PostGolgi ctrl 31.9
Clc1ccc(CN=C2Nc3ccccc3CS2)cc1	CYP2C19 inh 86
CCc1nn(CC(=O)NCCCN2CCc3ccccc3C2)c(=O)c2cc3sccc3n12	none
Cc1cccc(C(=O)Nc2ccc(O)cc2)c1	none (no result: CYP2C9 act, CYP2C19 inh, CYP2C19 activ, CYP2C9 inh)
Cc1oc2c(CN3CCOCC3)c(O)ccc2c(=O)c1-c1ccc(Br)cc1	CYP2C9 inh 54
CCOC(=O)C1=C(C)NC(=O)NC1c1c(C)nn(-c2ccccc2)c1Cl (stereo unspecified)	none
COc1cc(/C=N\NC(=O)c2ccc(=O)[nH]n2)cc(OC)c1OC	none
O=C(Cc1cccc2ccccc12)NNC(=O)c1cccs1	none
CCOC(=O)C1CCCN(C(=O)Cn2nc(CC)n3c(cc4sccc43)c2=O)C1 (stereo unspecified)	CYP2C19 inh 83.8, PostGolgi ctrl 52.6
O=c1cc(N2CCc3ccccc3C2)[nH]c(=O)n1Cc1ccc(F)cc1	none (no result: CYP2C9 act, CYP2C19 inh, CYP2C19 activ, CYP2C9 inh)
Oc1ccccc1N=Nc1nc(-c2ccccc2)c(-c2ccccc2)[nH]1	CYP2C9 inh 54
CC(C)=C(C#N)c1nc2ccccc2s1	CYP2C19 inh 56
Cc1ccc(-c2c3c(nc4sc(C(N)=O)c(N)c24)CCC3)cc1	PostGolgi ctrl 50
COc1ccc(C(=O)c2c(C(F)(F)F)oc3c2C(=O)c2ccccc2C3=O)cc1	CYP2C19 inh 75, PostGolgi yeast 84, PostGolgi ctrl 46, CYP2C9 inh 78
CN1C(=O)c2ccc(S(=O)(=O)c3ccc(C(=O)O)cc3)cc2C1=O	none
Cc1ccc(Cn2c(NS(=O)(=O)c3ccccc3)nc3ccccc32)cc1	CYP2C9 inh 64
Cn1c(C(=O)NCc2ccccn2)cc2c(=O)n3ccccc3nc21	none (no result: CYP2C9 act, CYP2C19 inh, CYP2C19 activ, CYP2C9 inh)
Cc1ccccc1NC(=O)Nc1ccccc1Br	none
COc1ccccc1-c1noc(-c2ccccc2C(=O)Nc2ccccc2)n1	none
CC(=O)c1cc(F)c(N2CCOCC2)cc1C	none
O=S1(=O)C=C(Sc2nc3ccccc3s2)c2ccccc21	PostGolgi yeast 88.7, PostGolgi ctrl 31.3
Cc1cc(C)c(C)c(S(=O)(=O)NCC(=O)N2CCCC2)c1C	CYP2C19 inh 78
Cc1ccc(-n2nc(-c3cccs3)cc2C(=O)NCC2CCCO2)c(C)c1 (stereo unspecified)	CYP2C19 inh 65, CYP2C9 inh 90
CN(C)c1ccc(/C=N/N=C2/NC(=O)/C(=C/c3ccc([N+](=O)[O-])cc3)S2)cc1	none
Cc1sc2ncnc(SCC#N)c2c1C	none
O=C(NCCSCc1ccccc1)c1cc(S(=O)(=O)N2CCOCC2)ccc1F	CYP2C19 inh 51.4, CYP2C9 inh 69.7
CC(=O)NC(Cc1ccc(C(C)C)cc1)C(=O)NC1CCN(c2nc(C)cc(C)n2)CC1 (stereo unspecified)	CYP2C19 inh 60.5
CCOC(=O)c1c(NC(=O)CSc2nnnn2C)sc(C)c1C	none
O=C(CSc1nnc(-c2ccco2)o1)NC(=O)Cc1ccccc1	none
C=CCSc1nnc(-c2cc3c(-c4ccccc4)nn(C)c3s2)n1C	CYP2C19 inh 54.8
CCS(=O)(=O)N1CCC(C(=O)NCc2cccc(OC)c2)CC1	none
COc1ccccc1-c1nnc2sc(-c3cnccn3)nn12	CYP2C19 inh 75
CCOC(=O)CCCCC(=O)NC(CO)C(=O)NC (stereo unspecified)	none
Cc1c(Cl)cccc1NC(=O)Cn1cccc1	none
c1ccc(Oc2cccc(OCCCn3cncn3)c2)cc1	CYP2C19 inh 100, CYP2C9 inh 94
Nc1nc(SCCN2C(=O)c3ccccc3C2=O)n[nH]1	none
COc1ccc(N(Cc2cc3cc(OC)ccc3[nH]c2=O)C(=O)c2cccnc2)cc1	none
CCOc1ccc(N(CC(=O)NC2CCCC2)C(=O)CSc2nnc(COc3ccccc3)o2)cc1	CYP2C9 inh 58
Cc1nc(N2CCC(C)CC2)c2oc3ccccc3c2n1	CYP2C19 inh 66.6, PostGolgi ctrl 30.0, CYP2C9 inh 69.9
Cc1ccc(N2C(=O)c3ccccc3C2O)nc1 (stereo unspecified)	CYP2C19 inh 78.8
CCOc1ccccc1NC(=O)COn1nnc2ccccc21	CYP2C9 act 2.2, CYP2C19 inh 91.6
CC(C)(C)NC(=O)CSc1nc(O)cc(=O)n1-c1ccccc1	none
COC(=O)C1=C(C)N(c2ccc(C)cc2)/C(=C/c2cccs2)C1=O	PostGolgi ctrl 33
CCCC12CN(C(=O)c3ccc(OC)cc3)CC(C)(CN(C(=O)c3ccc(OC)cc3)C1)C2=O	none
C=CCNC(=O)c1ccccc1NC(=O)c1ccccc1	none
